Experimental data reported in PubChem BioAssay (EPA / NIEHS).
Inconclusive results are not listed. Activity calls are given as the source filed them. The calls were made as follows, unless noted: active = hit-call score of the fitted dose curve at least 0.9, where 1 is the maximum; inactive = score below 0.9.

Legend:
[1] = ATG_PBREM_CIS: Attagene CIS-FACTORIAL HepG2 Assay for human Phenobarbital-responsive Enhancer Module (PBREM) (AID 2282955); details: HepG2 PBREM cis-reporter, Attagene multiplexed transcription; actives raise or lower the signal
In short: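 Fluorescence of labelled reporter cDNA fragments, resolved by capillary electrophoresis, gives mRNA induction in transfected HepG2 cells treated for 24 h; DMSO serves as negative control and baseline.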

[2] = target: Paired box protein Pax-6 (Homo sapiens) (UniProt P26367); experiment: ATG_Pax6_CIS: Attagene CIS-FACTORIAL HepG2 Assay for human Paired Box 6 (PAX6) (AID 2282956); details: HepG2 CIS-FACTORIAL PAX6 reporter transcription, RNA readout; actives raise or lower the signal
Sequence of Paired box protein Pax-6 (Homo sapiens) (P26367 whole entry, looked up): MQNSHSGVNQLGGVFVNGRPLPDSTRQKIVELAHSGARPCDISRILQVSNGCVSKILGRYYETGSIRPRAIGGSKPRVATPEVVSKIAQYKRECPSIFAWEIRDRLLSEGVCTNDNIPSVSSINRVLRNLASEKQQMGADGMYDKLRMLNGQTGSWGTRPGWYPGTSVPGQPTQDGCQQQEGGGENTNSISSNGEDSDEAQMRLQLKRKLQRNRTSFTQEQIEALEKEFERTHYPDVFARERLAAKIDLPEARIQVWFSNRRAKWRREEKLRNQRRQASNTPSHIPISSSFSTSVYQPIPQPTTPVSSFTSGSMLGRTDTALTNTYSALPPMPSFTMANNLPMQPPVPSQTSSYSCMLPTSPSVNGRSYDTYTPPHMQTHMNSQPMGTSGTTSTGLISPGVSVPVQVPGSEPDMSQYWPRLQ
In short: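 Read-out is reporter transcript level, measured by RT-PCR with fluorescent primer extension and capillary electrophoresis after 24 h dosing of transfected HepG2 cells. Activity in either direction fitted relative to DMSO control.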

[3] = ATG_PXRE_CIS: Attagene CIS-FACTORIAL HepG2 Assay for human Pregnane X Receptor Element (PXRE) (AID 2282957); details: HepG2 Attagene CIS-FACTORIAL PXRE reporter, mRNA; actives raise or lower the signal
In short: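 Fluorescent capillary electrophoresis of amplified reporter cDNA gave the signal, collected 24 h after dosing HepG2 cells that held transfected cis-element reporter constructs.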

[4] = ATG_PPRE_CIS: Attagene CIS-FACTORIAL HepG2 Assay for human Peroxisome Proliferator-activated Response Element (PPRE) (AID 2282958); details: HepG2 PPRE cis-element reporter, Attagene transcription factor profiling; actives raise or lower the signal
In short: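 Cells are first transfected transiently with the multiplexed reporter library, then dosed for 24 h. Total RNA is reverse-transcribed, amplified, fluorescently end-labeled and HpaI-cut before capillary electrophoresis; activity is fitted bidirectionally against DMSO controls.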

[5] = ATG_RORE_CIS: Attagene CIS-FACTORIAL HepG2 Assay for human RAR-related Orphan Receptor Element (RORE) (AID 2282959); details: HepG2 Attagene cis-factorial RORE reporter, mRNA; actives raise or lower the signal
In short: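 Cells were HepG2 carrying transfected cis-regulated reporter constructs, dosed for 24 hours. Total RNA was reverse-transcribed and reporter cDNA amplified, fluorescently labeled and sized by capillary electrophoresis. Activity was fitted bidirectionally relative to DMSO.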

[6] = target: Transcription factor Sp1 (Homo sapiens) (UniProt P08047); experiment: ATG_Sp1_CIS: Attagene CIS-FACTORIAL HepG2 Assay for human Specificity Protein 1 (Sp1) (AID 2282961); details: HepG2 Sp1 cis-reporter transcription, actives raise or lower the signal
Sequence of Transcription factor Sp1 (Homo sapiens) (P08047 whole entry, looked up): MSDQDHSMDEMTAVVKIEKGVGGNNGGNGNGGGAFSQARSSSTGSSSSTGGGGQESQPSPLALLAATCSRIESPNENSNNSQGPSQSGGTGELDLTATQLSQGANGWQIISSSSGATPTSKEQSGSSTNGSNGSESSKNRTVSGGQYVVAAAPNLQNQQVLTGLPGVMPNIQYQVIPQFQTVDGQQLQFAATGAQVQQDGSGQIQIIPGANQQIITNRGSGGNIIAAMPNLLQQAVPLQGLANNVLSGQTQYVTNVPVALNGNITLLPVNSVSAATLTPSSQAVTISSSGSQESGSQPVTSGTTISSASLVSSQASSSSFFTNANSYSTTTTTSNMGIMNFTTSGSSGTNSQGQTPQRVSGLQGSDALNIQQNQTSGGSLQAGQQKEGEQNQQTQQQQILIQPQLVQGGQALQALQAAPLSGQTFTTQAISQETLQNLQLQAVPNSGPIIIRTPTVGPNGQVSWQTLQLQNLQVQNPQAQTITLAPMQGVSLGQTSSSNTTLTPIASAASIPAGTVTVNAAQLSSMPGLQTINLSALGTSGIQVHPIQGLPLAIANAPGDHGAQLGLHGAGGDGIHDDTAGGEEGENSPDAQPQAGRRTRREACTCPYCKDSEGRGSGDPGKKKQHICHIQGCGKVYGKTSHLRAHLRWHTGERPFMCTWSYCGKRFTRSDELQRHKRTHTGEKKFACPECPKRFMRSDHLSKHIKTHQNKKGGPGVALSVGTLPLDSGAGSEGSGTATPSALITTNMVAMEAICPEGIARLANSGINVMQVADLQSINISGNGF
In short: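 Endogenous Sp1 activity was gauged in human liver HepG2 cells bearing transfected reporter units under a cis-regulating promoter. After 24 h dosing, reporter mRNA was quantified by RT-PCR with capillary electrophoresis, and activity fitted bidirectionally versus DMSO.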

[7] = ATG_SREBP_CIS: Attagene CIS-FACTORIAL HepG2 Assay for human Sterol Regulatory Element Binding (SREBP) (AID 2282962); details: HepG2 Attagene cis-factorial SREBP reporter, mRNA; actives raise or lower the signal
In short: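 Endogenous SREBP activity read as cis-element-driven reporter transcript in transiently transfected HepG2, 24 h post-dosing; quantified via RT-PCR plus capillary electrophoresis of fluorescent fragments. Gain or loss of signal fitted relative to DMSO baseline.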

[8] = target: Signal transducer and activator of transcription 3 (Homo sapiens) (UniProt P40763); experiment: ATG_STAT3_CIS: Attagene CIS-FACTORIAL HepG2 Assay for human Signal Transducer and Activator of Transcription 3 (STAT3) (AID 2282963); details: HepG2, Attagene cis-factorial STAT3 reporter transcription; actives raise or lower the signal
Sequence of Signal transducer and activator of transcription 3 (Homo sapiens) (P40763 whole entry, looked up): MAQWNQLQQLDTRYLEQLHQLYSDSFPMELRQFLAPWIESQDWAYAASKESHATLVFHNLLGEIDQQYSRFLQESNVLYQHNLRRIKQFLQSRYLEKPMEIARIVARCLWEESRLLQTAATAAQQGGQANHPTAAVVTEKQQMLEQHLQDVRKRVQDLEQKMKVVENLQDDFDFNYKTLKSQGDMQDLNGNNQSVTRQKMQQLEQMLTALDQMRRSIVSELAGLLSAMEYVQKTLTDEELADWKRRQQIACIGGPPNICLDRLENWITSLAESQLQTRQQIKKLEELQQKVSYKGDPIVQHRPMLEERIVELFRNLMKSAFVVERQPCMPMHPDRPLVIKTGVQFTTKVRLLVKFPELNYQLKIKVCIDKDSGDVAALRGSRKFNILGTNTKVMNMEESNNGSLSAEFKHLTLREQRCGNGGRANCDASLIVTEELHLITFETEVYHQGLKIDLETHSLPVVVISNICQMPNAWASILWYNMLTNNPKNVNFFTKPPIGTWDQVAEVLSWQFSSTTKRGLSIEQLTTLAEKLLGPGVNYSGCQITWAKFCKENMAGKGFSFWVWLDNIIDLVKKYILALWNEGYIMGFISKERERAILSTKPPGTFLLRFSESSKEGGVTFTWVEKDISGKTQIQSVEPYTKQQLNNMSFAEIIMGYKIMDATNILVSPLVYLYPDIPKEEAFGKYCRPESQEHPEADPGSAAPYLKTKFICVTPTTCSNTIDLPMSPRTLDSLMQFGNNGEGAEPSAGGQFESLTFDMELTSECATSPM
In short: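 Uses human liver HepG2 transiently carrying cis-regulated reporter transcription units. Following 24 h dosing, reporter mRNA induction was detected by RT-PCR and capillary electrophoresis, analysed bidirectionally versus DMSO.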

[9] = ATG_TA_CIS: Attagene CIS-FACTORIAL HepG2 Assay for human TA Basal Promoter (AID 2282964); details: HepG2 Attagene CIS-factorial TA basal promoter reporter; actives raise or lower the signal
In short: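 HepG2 cells transiently transfected with multiplexed cis-promoter reporter units, dosed 24 h. Reporter mRNA measured by RT-PCR, 6-FAM labelling, HpaI digestion and capillary electrophoresis; bidirectional fit versus DMSO baseline, serving as background control.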

[10] = ATG_TCF_b_cat_CIS: Attagene CIS-FACTORIAL HepG2 Assay for human T-Cell-Factor with beta-catenin (TCF/b-cat) (AID 2282965); details: HepG2 TCF/beta-catenin cis-reporter transcription, actives raise or lower the signal
In short: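 In this cis-format system, transfected HepG2 cells report endogenous transcription factor activity. Readout after 24 h exposure is reporter transcript abundance from RT-PCR and capillary electrophoresis, analysed for gain or loss of signal versus DMSO.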

[11] = ATG_TGFb_CIS: Attagene CIS-FACTORIAL HepG2 Assay for human Transforming Growth Factor (TGF) (AID 2282967); details: HepG2 Attagene CIS TGFb reporter, mRNA transcription; actives raise or lower the signal
In short: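 HepG2 cells transiently transfected with cis-promoter-driven multiplexed reporter units; 24 h compound exposure. Reporter mRNA measured by RT-PCR, 6-FAM labeling, HpaI digestion and capillary electrophoresis; bidirectional fit versus DMSO baseline.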

[12] = ATG_VDRE_CIS: Attagene CIS-FACTORIAL HepG2 Assay for human Vitamin D Receptor Element (VDRE) (AID 2282968); details: HepG2 VDRE cis-reporter transcription, actives raise or lower the signal
In short: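 Transfected HepG2 reporter cells, chemical treatment 24 h. RNA isolated, cDNA amplified with reporter-specific primers, products analysed by capillary electrophoresis. Endpoint fitted in both directions versus DMSO.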

[13] = target: X-box-binding protein 1 (Homo sapiens) (UniProt P17861); experiment: ATG_Xbp1_CIS: Attagene CIS-FACTORIAL HepG2 Assay for human X-box Binding Protein 1 (XBP1) (AID 2282972); details: HepG2 XBP1 cis-element reporter, Attagene multiplex; actives raise or lower the signal
Sequence of X-box-binding protein 1 (Homo sapiens) (P17861 whole entry, looked up): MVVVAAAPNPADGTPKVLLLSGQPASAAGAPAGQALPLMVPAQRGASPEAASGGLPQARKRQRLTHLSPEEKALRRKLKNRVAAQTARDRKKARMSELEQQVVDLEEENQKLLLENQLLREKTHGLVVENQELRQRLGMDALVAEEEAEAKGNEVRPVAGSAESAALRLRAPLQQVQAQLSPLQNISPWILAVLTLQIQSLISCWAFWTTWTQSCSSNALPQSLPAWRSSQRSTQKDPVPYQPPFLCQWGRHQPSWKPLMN
In short: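 Reporter transcripts were quantified by RT-PCR with fluorescent primer extension and capillary electrophoresis after 24 h chemical exposure. Cells: transiently transfected HepG2 carrying cis-regulated reporter constructs; data fitted bidirectionally relative to DMSO.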

[14] = ATG_Sox_CIS: Attagene CIS-FACTORIAL HepG2 Assay for human SRY-box transcription factor (SOX) (AID 2282960); details: HepG2 Attagene cis-factorial SOX reporter, mRNA; actives raise or lower the signal
In short: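 Transient MRTU transfection of HepG2; 24 h compound incubation; TriZol RNA, oligo(dT) RT, PCR, 6-FAM primer extension, HpaI cut, CE. Bidirectional fit, DMSO = baseline.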

[15] = target: Nuclear receptor subfamily 1 group I member 3 (Homo sapiens) (UniProt Q14994); experiment: ATG_CAR_TRANS: Attagene TRANS-FACTORIAL HepG2 Assay for human Constitutive Androstane Receptor (CAR) (AID 2282969; active = hit-call score of the fitted dose curve at least 0.9, where 1 is the maximum;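 also: activators raise reporter mRNA above DMSO so AC50 marks induction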); details: HepG2 Attagene TRANS-FACTORIAL CAR reporter
Sequence of Nuclear receptor subfamily 1 group I member 3 (Homo sapiens) (Q14994 whole entry, looked up, the tested form may be a part): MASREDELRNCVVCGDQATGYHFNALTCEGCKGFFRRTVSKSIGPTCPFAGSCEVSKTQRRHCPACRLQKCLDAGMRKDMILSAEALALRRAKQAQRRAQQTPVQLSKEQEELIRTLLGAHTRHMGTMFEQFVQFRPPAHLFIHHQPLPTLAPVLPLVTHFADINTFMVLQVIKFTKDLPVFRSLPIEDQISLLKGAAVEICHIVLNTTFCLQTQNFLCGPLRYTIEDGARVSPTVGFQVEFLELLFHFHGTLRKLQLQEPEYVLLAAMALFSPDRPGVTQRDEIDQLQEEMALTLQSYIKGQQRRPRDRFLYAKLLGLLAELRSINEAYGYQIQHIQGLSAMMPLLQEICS
In short: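 Steps: transient transfection of HepG2 with multiple GAL4-UAS reporter units; 24 h compound incubation; RNA isolation, RT-PCR, 6-FAM primer extension, HpaI digest; capillary electrophoresis. Gain-of-signal relative to DMSO negative control.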

[16] = target: Estrogen receptor (Homo sapiens) (UniProt P03372); experiment: ATG_ERa_TRANS: Attagene TRANS-FACTORIAL HepG2 Assay for human Estrogen Receptor alpha (ERa) (AID 2282970; active = hit-call score of the fitted dose curve at least 0.9, where 1 is the maximum); details: HepG2 Attagene TRANS ERa GAL4 reporter, mRNA
Sequence of Estrogen receptor (Homo sapiens) (P03372 whole entry, looked up, the tested form may be a part): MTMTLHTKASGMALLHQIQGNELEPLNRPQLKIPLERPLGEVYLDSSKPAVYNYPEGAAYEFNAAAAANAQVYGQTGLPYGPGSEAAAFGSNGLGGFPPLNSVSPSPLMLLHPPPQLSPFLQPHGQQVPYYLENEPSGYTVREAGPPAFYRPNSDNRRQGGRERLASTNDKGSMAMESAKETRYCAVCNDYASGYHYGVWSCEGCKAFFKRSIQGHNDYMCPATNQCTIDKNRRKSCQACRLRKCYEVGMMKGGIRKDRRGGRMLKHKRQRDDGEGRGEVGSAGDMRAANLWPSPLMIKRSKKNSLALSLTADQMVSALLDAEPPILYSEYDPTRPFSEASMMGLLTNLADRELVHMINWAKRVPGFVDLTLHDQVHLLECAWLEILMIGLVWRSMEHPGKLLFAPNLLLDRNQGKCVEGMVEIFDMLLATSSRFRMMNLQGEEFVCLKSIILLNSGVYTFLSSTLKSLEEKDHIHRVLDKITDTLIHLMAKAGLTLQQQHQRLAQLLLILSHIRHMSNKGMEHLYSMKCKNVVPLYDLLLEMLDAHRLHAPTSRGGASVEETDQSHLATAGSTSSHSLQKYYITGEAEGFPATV
In short: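 One of 30 multiplexed endpoints from a HepG2 TRANS system, this one reports ERa-Gal4-driven reporter mRNA. Transcripts were quantified 24 hours post-dosing by fluorescent RT-PCR and capillary electrophoresis, with activity scored as induction over DMSO.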

[17] = target: Steroid hormone receptor ERR1 (Homo sapiens) (UniProt P11474); experiment: ATG_ERRa_TRANS: Attagene TRANS-FACTORIAL HepG2 Assay for human Estrogen-Related Receptor alpha (ERRa) (AID 2282971; active = hit-call score of the fitted dose curve at least 0.9, where 1 is the maximum); details: HepG2 Attagene TRANS reporter, ERRa transactivation
Sequence of Steroid hormone receptor ERR1 (Homo sapiens) (P11474 whole entry, looked up, the tested form may be a part): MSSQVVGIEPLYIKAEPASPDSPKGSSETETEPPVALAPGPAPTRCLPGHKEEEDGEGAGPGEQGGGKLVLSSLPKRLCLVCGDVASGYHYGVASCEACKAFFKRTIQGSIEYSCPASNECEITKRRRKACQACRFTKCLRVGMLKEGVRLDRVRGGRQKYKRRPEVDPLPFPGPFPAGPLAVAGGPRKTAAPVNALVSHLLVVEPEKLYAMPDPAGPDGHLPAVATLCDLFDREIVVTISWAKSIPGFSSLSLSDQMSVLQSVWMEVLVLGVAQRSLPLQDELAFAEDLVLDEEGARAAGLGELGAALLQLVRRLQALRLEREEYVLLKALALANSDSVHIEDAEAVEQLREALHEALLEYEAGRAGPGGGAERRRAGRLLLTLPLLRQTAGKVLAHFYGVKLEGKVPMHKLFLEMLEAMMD
In short: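 HepG2 cells transiently transfected with multiplexed GAL4-UAS reporter units reading chimeric ERRa-Gal4 activity; 24 h compound exposure. Reporter mRNA measured by RT-PCR, 6-FAM labelling, HpaI digest and capillary electrophoresis; gain of signal fitted versus DMSO baseline.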

[18] = target: Androgen receptor (Homo sapiens) (UniProt P10275); experiment: ATG_AR_TRANS: Attagene TRANS-FACTORIAL HepG2 Assay for human Androgen Receptor (AR) (AID 2282973; active = hit-call score of the fitted dose curve at least 0.9, where 1 is the maximum); details: HepG2 Attagene TRANS-FACTORIAL AR reporter transcription
Sequence of Androgen receptor (Homo sapiens) (P10275 whole entry, looked up, the tested form may be a part): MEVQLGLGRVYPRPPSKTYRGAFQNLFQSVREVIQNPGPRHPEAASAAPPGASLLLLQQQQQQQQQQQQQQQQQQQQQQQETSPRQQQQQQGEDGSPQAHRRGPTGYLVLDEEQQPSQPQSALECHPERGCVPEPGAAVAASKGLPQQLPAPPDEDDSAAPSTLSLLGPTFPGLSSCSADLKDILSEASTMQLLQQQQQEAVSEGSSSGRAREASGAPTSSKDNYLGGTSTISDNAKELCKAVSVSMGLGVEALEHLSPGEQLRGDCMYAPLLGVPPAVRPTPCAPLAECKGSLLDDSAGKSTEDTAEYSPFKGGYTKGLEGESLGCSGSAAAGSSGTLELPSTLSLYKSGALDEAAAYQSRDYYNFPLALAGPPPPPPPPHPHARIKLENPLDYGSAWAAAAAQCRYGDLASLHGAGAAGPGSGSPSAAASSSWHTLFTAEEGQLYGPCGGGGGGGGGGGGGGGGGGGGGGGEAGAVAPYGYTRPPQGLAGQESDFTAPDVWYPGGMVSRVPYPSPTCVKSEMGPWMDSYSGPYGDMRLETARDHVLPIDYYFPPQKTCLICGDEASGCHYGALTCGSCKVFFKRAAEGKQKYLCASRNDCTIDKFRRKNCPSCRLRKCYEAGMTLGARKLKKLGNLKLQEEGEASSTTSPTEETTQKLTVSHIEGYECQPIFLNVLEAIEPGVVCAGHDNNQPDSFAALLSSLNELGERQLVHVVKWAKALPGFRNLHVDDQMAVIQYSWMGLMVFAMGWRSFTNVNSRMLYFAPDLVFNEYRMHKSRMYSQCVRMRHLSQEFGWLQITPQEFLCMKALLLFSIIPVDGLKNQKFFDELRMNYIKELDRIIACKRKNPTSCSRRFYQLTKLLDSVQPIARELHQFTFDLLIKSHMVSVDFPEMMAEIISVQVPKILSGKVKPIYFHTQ
In short: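 HepG2 cells transiently transfected with multiplexed GAL4-UAS reporter units and chimeric NR-Gal4 fusion; 24 h compound exposure. Reporter mRNA measured by RT-PCR, 6-FAM labelling, HpaI digestion and capillary electrophoresis; gain-of-signal fitted relative to DMSO baseline.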

[19] = ATG_M_19_TRANS: Attagene TRANS-FACTORIAL HepG2 Assay for M19 Transcription Factor (Internal Marker) (AID 2282974; active = hit-call score of the fitted dose curve at least 0.9, where 1 is the maximum); details: HepG2 Attagene TRANS-FACTORIAL M19 internal marker reporter
In short: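 Cells: human HepG2, transiently transfected with multiplexed reporter transcription units. Exposure: 24 h. Detection: RT-PCR of reporter mRNA with capillary electrophoresis. Analysis: gain-of-signal vs DMSO.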

[20] = ATG_TAL_CIS: Attagene CIS-FACTORIAL HepG2 Assay for human TAL Basal Promoter (AID 2282966); details: HepG2 Attagene cis-factorial TAL promoter reporter; actives raise or lower the signal;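 also: background control endpoint measuring basal TAL promoter reporter mRNA not a specific factor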
In short: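 Transiently transfected HepG2 (cis-regulated reporter units), 24 h treatment, mRNA read by fluorescent CE after RT-PCR; bidirectional fit, DMSO baseline.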

Measured: AC50

CCOS(=O)(=O)OCC
not listed: [14] | [15] | [16] | [17] | [18] | [19] | [20]
inactive: all other assays above

CCOP(=S)(OCC)SCS(=O)(=O)CC
active: [3] 11.3 µM
not listed: [5] | [20]
inactive: all other assays above

Cn1[nH]nnc1=S
not listed: [14] | [15] | [16] | [17] | [18]
inactive: all other assays above

CC(Cl)(Cl)C(=O)O
not listed: [1] | [15] | [17] | [18] | [19] | [20]
inactive: all other assays above

CCOP(=S)(Oc1ccc([N+](=O)[O-])cc1)c1ccccc1 (centres undefined)
active: [3] 1.22 µM | [7] 27.2 µM | [12] 6.46 µM | [16] 3.9 µM
not listed: [5] | [15] | [18] | [19]
inactive: all other assays above

CC(C)Nc1ccc(Nc2ccccc2)cc1
active: [3] 1.97 µM | [12] 3.68 µM | [16] 8.77 µM
not listed: [14] | [18] | [20]
inactive: all other assays above

CO/N=C(/C(=O)OC)c1ccccc1COc1ccccc1C
active: [2] 70.1 µM | [3] 4.57 µM | [5] 36.5 µM | [12] 13 µM | [16] 2.6 µM | [13] 35.2 µM
not listed: [4] | [17] | [19] | [20]
inactive: all other assays above

OCC1CO1 (centres undefined)
not listed: [1] | [14] | [15] | [17] | [18]
inactive: all other assays above

FC(F)(F)C(F)(C(F)(F)F)C(F)(F)C(F)(F)CC1CO1 (centres undefined)
not listed: [14] | [15] | [17] | [19] | [20]
inactive: all other assays above

CCN(CC)c1ccccc1
not listed: [1] | [4] | [15] | [17] | [20]
inactive: all other assays above

O=c1ssc(Cl)c1Cl
active: [1] 50.3 µM | [2] 62.5 µM | [6] 51.6 µM | [10] 53 µM | [12] 52.6 µM | [13] 45.8 µM
not listed: [14] | [17] | [18] | [19] | [20]
inactive: all other assays above

O=C(O)C(F)(F)C(F)(F)C(=O)O
not listed: [14] | [17] | [18] | [20]
inactive: all other assays above

COP(=O)(CCC(=O)NCO)OC
not listed: [14] | [15] | [16] | [19] | [20]
inactive: all other assays above

Cc1ccc(O)cc1C
active: [16] 72.4 µM
not listed: [4] | [12] | [15] | [17] | [18] | [20]
inactive: all other assays above
